The nature of test [1]: NCI Yeast Anticancer Drug Screen. Data for the rad50 strain (AID 155).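 Also: 0% = growth of vehicle-only cultures of the same strain.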 The note with it: S. cerevisiae rad50 strain growth inhibition; at 50.0 µM; active compounds read high. The method, boiled down: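 Compounds were tested on a yeast strain with an engineered DNA damage repair alteration; the reported value is growth inhibition normalised to vehicle treatment.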
Test [2] in a line: NCI Yeast Anticancer Drug Screen. Data for the mec2-1 strain (AID 157). The note with it: S. cerevisiae mec2-1 strain, at 50.0 µM, active compounds read high. A digest of the protocol: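 Readout is yeast growth inhibition, normalised to vehicle-treated controls, in the mec2-1 strain exposed to compound.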
The nature of test [3]: NCI Yeast Anticancer Drug Screen. Data for the sgs1 mgt1 strain (AID 161).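 Also: 0% = growth of cultures given vehicle only.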 The note with it: S. cerevisiae sgs1 mgt1 strain, at 50.0 µM, active compounds read high. The method, boiled down: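 This yeast growth screen uses a strain with defined DNA-repair lesions; compound-treated growth is compared with vehicle-treated growth.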
Test [4] can be described thus: NCI Yeast Anticancer Drug Screen. Data for the cln2 rad14 strain (AID 165).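 Also: 0% = growth equal to vehicle treated cultures.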 The note with it: S. cerevisiae cln2 rad14 strain, at 50.0 µM, active compounds read high. A digest of the protocol:
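Relative to vehicle controls, growth inhibition of compound-treated cln2 rad14 yeast was recorded.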

A short description of test [5]: NCI Yeast Anticancer Drug Screen. Data for the bub3 strain (AID 167). The following applies: S. cerevisiae bub3 mutant strain, at 50.0 µM, active compounds read high. The method, boiled down: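 Growth of a checkpoint-deficient yeast mutant is measured after compound exposure. Values represent inhibition relative to vehicle.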
The nature of test [6]: NCI Yeast Anticancer Drug Screen. Data for the mlh1 rad18 strain (AID 175). The following applies: S. cerevisiae mlh1 rad18 strain growth inhibition; at 50.0 µM; active compounds read high. The method, boiled down: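 Test agents were incubated with a yeast strain of defined genotype (DNA damage repair defect). Inhibition of growth was derived by comparison with vehicle-exposed cultures.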

About 79,000 compounds went through this panel and 15% of them were active in at least one assay; those are over-represented in the sample as a whole. Unmarked numbers belong to inactive results. Activity calls are given as the source filed them. Rule as the data show it: active = growth inhibition above about 70%; inactive = the rest.

The record followed here is PubChem BioAssay (NCI).

Turning to `O=C(NNC(=O)c1ccccc1Br)c1ccccc1Br`, the growth inhibition was -18.9% in test [1]; -48.8% in test [2]; -9.6% in test [3]; 0.45% in test [4]; -25.1% in test [5]; -18.1% in test [6].
As for `CC(=O)CC(C)(C)NNS(=O)(=O)c1ccc(C)cc1`, the growth inhibition is 7.8% in test [1]; -0.65% in test [2]; -4.1% in test [3]; -20.9% in test [4]; 5.35% in test [5]; -13.6% in test [6].
In the case of `CSc1cc(Cl)c(C)cc1S(=O)(=O)NC(=O)NNc1ccccn1`, the growth inhibition in test [1] was -4.3%; in test [2] it was -1.6%; in test [3], 8.15%; in test [4], -2.05%; in test [5], -1.5%; in test [6] it was 21%.
In the case of `CCCCCCN(C(=O)Oc1ccccc1)C(C#N)c1ccccc1` (stereo not given), the growth inhibition is 0.1% in test [1]; 5.55% in test [2]; -16.8% in test [3]; -14.7% in test [4]; 1.75% in test [5]; -20.2% in test [6].
For the molecule `O=S(/C=C/C=C/S(=O)(=O)c1ccccc1)c1ccccc1` (stereo not given), the growth inhibition was 18.1% in test [1]; 24.2% in test [2]; 30.5% in test [3]; 19.3% in test [4]; 43.4% in test [5]; 74% (active) in test [6].
For the molecule `N#CC(c1cc2c(cc1Br)OCO2)N1CCOCC1` (stereo not given), the growth inhibition is 17.5% in test [1]; 19.4% in test [2]; 10.9% in test [3]; 8.25% in test [4]; 46% in test [5]; -11.8% in test [6].
Consider `CC(C)=C1CC(C)(C)N=C1CCN1CCOCC1`, for which the growth inhibition in test [1] is -12.3%; in test [2], -20.6%; in test [3], -12.5%; in test [4], -6%; in test [5], -11.3%; in test [6] it was -24.6%.
`Nc1ncc(Cl)c(NCC2(CO)CC(CCc3ccccc3)C2)n1` (stereo not given): the growth inhibition in test [1] is -4.7%; in test [2], -19.1%; in test [3] it was -11.6%; in test [4] it was -1.15%; in test [5], -37%; in test [6], 2.35%.
In the case of `O=c1[nH]c(=S)[nH]c2c1CCC2`, the growth inhibition was 6% in test [1]; 25.4% in test [2]; 44.2% in test [3]; 21.4% in test [4]; 35.2% in test [5]; 24.1% in test [6].
Take `COc1cc2cc3c4ccc(OC)c(OC)c4cc[n+]3c(C)c2cc1OC` (tested in a mixture with another compound): the growth inhibition is 98.1% (active) in test [1]; 97.7% (active) in test [2]; 98.8% (active) in test [3]; 98.4% (active) in test [4]; 98.2% (active) in test [5]; 98% (active) in test [6].
With `Cc1cc(C)c(N(C)C(=O)CCC(=O)O)c(Br)c1`, the growth inhibition in test [1] is 3.1%; in test [2], -3.05%; in test [3], -13.2%; in test [4], 0.05%; in test [5], 9%; in test [6] it was -6.45%.
Consider `Cc1ccc(N=CN(C)C)c(Cl)c1`, for which the growth inhibition in test [1] is -4.5%; in test [2], 0.8%; in test [3], 4.6%; in test [4], -16.8%; in test [5], -7.4%; in test [6], -23.1%.
As for `CCOC(=O)NN1C(=O)C(=P(c2ccccc2)(c2ccccc2)c2ccccc2)C(C(=O)OC)=C1C`, the growth inhibition in test [1] is -4.05%; in test [2] it was 4.45%; in test [3] it was -6.75%; in test [4] it was 11.8%; in test [5], -6.65%; in test [6], -4.85%.
Consider `Cc1cc(Cl)ccc1NC(=O)/C(=N\NC(C)(C)C)C(C#N)c1nc(-c2ccc([N+](=O)[O-])cc2)cs1` (stereo not given), for which the growth inhibition in test [1] was 23.8%; in test [2], 8.95%; in test [3], 3.85%; in test [4], 25.7%; in test [5], 4.25%; in test [6], -10.8%.
Turning to `C=Cc1ccc(S(N)(=O)=O)cc1`, the growth inhibition in test [1] was -7.45%; in test [2], 15.4%; in test [3] it was -7.55%; in test [4], -16.6%; in test [5], -12.7%; in test [6] it was -2.25%.
With `Cc1cccc2c(/C=C/c3ccc(N(C)C)cc3)ccnc12`, the growth inhibition in test [1] was -11.6%; in test [2], -8%; in test [3], -3.95%; in test [4], -22.2%; in test [5], 2.85%; in test [6], -11.4%.
In the case of `CCCCN(CCCC)Cc1ccnc(C)c1O`, the growth inhibition in test [1] is -9.3%; in test [2] it was 5.85%; in test [3], -8.5%; in test [4] it was 8.7%; in test [5], 3.75%; in test [6], 7.9%.
On to `CCCC1OCC(CC)C(CCC)O1` (stereo not given), for which the growth inhibition in test [1] is 25.5%; in test [2], 4.95%; in test [3], 6.25%; in test [4] it was -37%; in test [5], 7.4%; in test [6] it was 2.7%.
As for `O=C(NCCCBr)Nc1cccc2c1CCCC2`, the growth inhibition was -7.45% in test [1]; 5.9% in test [2]; 2.5% in test [3]; -31.5% in test [4]; -20.9% in test [5]; -21.1% in test [6].
Take `NC(=O)c1ccccc1NC(=O)Nc1ccc(Cl)cc1`: the growth inhibition in test [1] is -3.6%; in test [2] it was 20.8%; in test [3], 13.8%; in test [4], -15.3%; in test [5], 21.5%; in test [6] it was 27%.
